Our source for the Potency values is PubChem BioAssay (NCATS).

Assay [1] is described as follows: Cell Viability - LYMP1-003 - Assay at 40 hr (AID 964). Further: nearly all actives have a fitted effect of over 60% in size. The essentials:
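LYMP1-003 lymphoblastoid cells, 2500/well; 5 hr preincubation, 40 hr compound exposure, 37 C; CellTiter-Glo 30 min RT; luminescence; Hill-fit AC50. Positive control tetraoctylammonium bromide.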

Assay [2] is described as follows: Cell Viability - LYMP2-003 (AID 965).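 Further: cells exposed to compounds for 24 h before reading; nearly all actives have a fitted effect of over 50% in size.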 The essentials:
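Human lymphoblastoid LYMP2-003 cells, 2500/well, exposed to compounds for 24 h at 37 C in complete medium. Viability read as intracellular ATP by CellTiter-Glo luminescence; AC50 from Hill-equation fits of qHTS concentration-response data.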

The nature of assay [3]: Cell Viability - LYMP2-004 (AID 966). Further: nearly all actives have a fitted effect of over 65% in size. The essentials:
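Luminescent ATP read-out (CellTiter-Glo, 30 min RT) after 24 hr compound exposure at 37 C; 2500 lymphoblastoid cells/well, complete medium. Decrease in ATP = cytotoxicity; AC50 from standard Hill model.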

Assay [4] in a line: Cell Viability - LYMP2-005 (AID 967). The essentials:
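Human lymphoblastoid LYMP2-005 cells, 2,500 per well in complete medium, rested 5 h at 37C then compound-treated 24 h at 37C. Intracellular ATP read by CellTiter-Glo luminescence after 30 min at room temperature; AC50 from Hill-equation fits of concentration-response data.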

A short description of assay [5]: Cell Viability - LYMP2-011 (AID 969). Further: nearly all actives have a fitted effect of over 60% in size. The procedure, abridged: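 Luminescent ATP read-out (CellTiter-Glo, 30 min RT) after 24 hr compound exposure at 37 C in human lymphoblastoid cells, 2500 cells/well. Decreasing ATP indicates cytotoxicity; AC50 from standard Hill fit.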
Assay [6] can be described thus: Cell Viability - LYMP2-013 (AID 970). Further: nearly all actives have a fitted effect of over 55% in size. The essentials: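 CellTiter-Glo luminescence (cellular ATP) read after 30 min at RT. Cells: human lymphoblastoid line, 2500/well, 24 hr compound exposure at 37 C. Tetraoctylammonium bromide positive control; AC50 via standard Hill fit of qHTS titrations.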
Assay [7] is described as follows: Cell Viability - LYMP2-015 (AID 971). Further: nearly all actives have a fitted effect of over 55% in size. The essentials: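 qHTS cytotoxicity: 2500 cells/well, 5 hr 37 C, compound 24 hr 37 C, CellTiter-Glo 30 min RT, luminescence. Loss of ATP = toxicity; AC50 via standard Hill fit.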
The nature of assay [8]: Cell Viability - LYMP2-017 (AID 972). Further: nearly all actives have a fitted effect of over 55% in size. The essentials: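 Luminescent ATP read-out (CellTiter-Glo, 30 min RT) reports viable cell number. Cells: human lymphoblastoid line, 2500 per well, 5 hr preincubation, 24 hr compound exposure at 37 C. AC50 is derived from qHTS concentration-response data using the standard Hill model.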
The nature of assay [9]: Cell Viability - LYMP2-019 (AID 973). Further: nearly all actives have a fitted effect of over 55% in size. The procedure, abridged:
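qHTS, 1536-well; 2500 cells/well; 5 hr pre-incubation, 24 hr compound exposure, 37 C; CellTiter-Glo added, 30 min RT; luminescence read; AC50 via standard Hill equation.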

Assay [10] in a line: Cell Viability - LYMP2-021 (AID 974). The procedure, abridged: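 ATP luminescence (CellTiter-Glo, 30 min RT) after 24 h compound exposure at 37 C; 2500 human lymphoblastoid cells/well, 5 h settle beforehand. Cytotoxicity = concentration-dependent ATP drop, AC50 by Hill fit.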

Each structure is given as a SMILES string. Inconclusive results are not listed. Calls of active or inactive are those of the source. The call rests on the fitted dose curve; in most records, active means well fitted curve in the direction sought with a large enough effect; inconclusive means small, poorly fitted or top-dose-only effect, or another doubt; inactive means no such curve, though single readings can be large; an effect the other way counts as inactive or inconclusive.
Potency means the concentration at half of the fitted maximal effect.

Turning to `[Cl-].[Cl-].[Hg+2]`, the Potency in [1] is 1 µM (active); in [2] it was 0.794 µM (active); in [3], 0.251 µM (active); in assay [4], 0.501 µM (active); in [5] it was 12.6 µM (active); in assay [6], 5.01 µM (active). Also, the Potency was 12.6 µM (active) in assay [7], 1 µM (active) in assay [8], 10 µM (active) in [9] and 1.58 µM (active) in [10].
Turning to `COC1=CC(=O)O[C@@H](/C=C/c2ccccc2)C1`, the Potency result in assay [1], in assay [2], in assay [3], in [4], in assay [5] and in assay [6] was “inactive” in each case. Further, the Potency result in assay [7], in assay [8], in assay [9] and in assay [10] was “inactive” throughout.
Regarding `O=[N+]([O-])c1ccccc1`, the Potency result in assay [1], in assay [2], in [3], in [4], in assay [5] and in [6] was “inactive” in each case. For the same compound, the Potency result in [7], in assay [8], in assay [9] and in [10] was “inactive” throughout.
Turning to `C=CCN=C=S`, the Potency entry in assay [1], in assay [2], in assay [3], in assay [4], in assay [5] and in assay [6] was “inactive” in each case. For the same compound, the Potency entry in assay [7], in assay [8], in assay [9] and in assay [10] was “inactive” each time.
With `ClC(Cl)(Cl)Cl`, the Potency result in [1], in assay [2], in assay [3], in [4], in [5] and in assay [6] was “inactive” throughout. Besides, the Potency entry in [7], in [8], in assay [9] and in assay [10] was “inactive” in each case.
`CCOC(=O)c1ccccc1C(=O)OCC`: the Potency result in [1], in assay [2], in assay [3], in [4], in assay [5] and in assay [6] was “inactive” each time. The Potency result in assay [7], in [8], in assay [9] and in assay [10] was “inactive” throughout.
On to `CC(C)(C)c1cc(O)ccc1O`, for which the Potency entry in assay [1] and in [2] was “inactive” throughout. In addition, the Potency in assay [3] is 39.8 µM (active); in assay [6], 50.1 µM (active); in assay [7], 50.1 µM (active); in assay [8], 50.1 µM (active); in assay [9], 50.1 µM (active); in assay [10], 50.1 µM (active).
`CCCCCCCCOC(=O)c1ccccc1C(=O)OCCCCCCCC`: the Potency entry in [1], in assay [2], in [3], in assay [4], in [5] and in assay [6] was “inactive” each time. The Potency result in assay [7], in assay [8], in assay [9] and in assay [10] was “inactive” in each case.
With `CC(C)CCON=O`, the Potency result in assay [1], in [2], in assay [3], in assay [4], in assay [5] and in [6] was “inactive” each time. Besides, the Potency entry in [7], in [8], in assay [9] and in assay [10] was “inactive” each time.
`O=C1CCO1`: the Potency result in assay [1], in assay [2], in assay [3], in [4], in [5] and in [6] was “inactive” in each case. For the same compound, the Potency result in assay [7], in assay [8], in assay [9] and in assay [10] was “inactive” throughout.
As for `Clc1ccccc1Cl`, the Potency entry in assay [1], in assay [2], in assay [3], in assay [4], in assay [5] and in assay [6] was “inactive” in each case. Further, the Potency entry in [7], in assay [8], in assay [9] and in assay [10] was “inactive” each time.
Take `CCCCCl`: the Potency entry in assay [1], in assay [2], in assay [3], in assay [5], in assay [6] and in [7] was “inactive” each time. The Potency entry in assay [8], in assay [9] and in [10] was “inactive” throughout.
Turning to `O=CC=O`, the Potency result in assay [1], in [2], in assay [3], in assay [4], in [5] and in assay [6] was “inactive” each time. Further, the Potency entry in assay [7], in [8], in [9] and in assay [10] was “inactive” in each case.
Turning to `C[C@H]1CCC[C@H](O)CCCCCc2cc(O)cc(O)c2C(=O)O1`, the Potency entry in assay [1], in assay [2], in [3], in assay [4], in assay [5] and in assay [6] was “inactive” throughout. Also, the Potency entry in assay [7], in assay [8], in assay [9] and in assay [10] was “inactive” each time.
On to `CC(C)Nc1ccc(Nc2ccccc2)cc1`, for which the Potency was 31.6 µM (active) in [1]; 39.8 µM (active) in [2]; 39.8 µM (active) in assay [3]; 31.6 µM (active) in [5]; 31.6 µM (active) in assay [6]; 25.1 µM (active) in [7]. For the same compound, the Potency in [8], in assay [9] and in [10] was 25.1 µM (active) throughout.
